Reference: PubChem BioAssay
Activity calls are given as the source filed them.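 Rule for the calls: active = differentiation response of at least 50%, scaled between solvent and reference control, from cells with both markers; inactive = the rest.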

Experiment: promoters of myeloid differentiation in arrested cells, primary screen, cell-based, GFP/MAC1 double positive, flow cytometry, validation set (AID 588685);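 note: compound exposure lasts four days before antibody staining and flow analysis; 0% = DMSO wells and 100% = 5 µM fulvestrant positive control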
Conditions: ER-HoxA9 marrow cells, hits give high values

SMILES	differentiation response
CC(CCc1ccccc1)NC(C)C(O)c1ccc(O)cc1 (centres undefined)	-16.4% (inactive)
NCCc1ccc(O)cc1	-11.9% (inactive)
CC/C(=C\C=C\[C@@H]1C=C[C@@H]2CCC[C@H]2[C@@H]1C(=O)c1ccc[nH]1)[C@@H]1O[C@@H]([C@@H](C)C(=O)O)CC[C@@H]1C	-4% (inactive)
Cc1c2ccncc2c(C)c2c1[nH]c1ccccc12	18% (inactive)
CCC(COC(=O)c1cc(OC)c(OC)c(OC)c1)(c1ccccc1)N(C)C (centres undefined)	-3.02% (inactive)
Clc1ccc(COC(Cn2ccnc2)c2ccc(Cl)cc2Cl)c(Cl)c1 (centres undefined)	-1.05% (inactive)
COc1cc(/C=C2\C(=O)NC(=O)N(c3ccccc3)C2=O)c([N+](=O)[O-])cc1OC	-8.96% (inactive)
Nc1ccc([As](=O)(O)O)cc1	-0.2% (inactive)
O=C1CSC2N1CCNC21CCCCC1 (centres undefined)	28.6% (inactive)
CC(=O)Nc1cc([As](=O)(O)O)ccc1O	-0.06% (inactive)
C[C@]12CCC(=O)C(O)=C1CC[C@@H]1[C@@H]2CC[C@]2(C)C(=O)CC[C@@H]12	3.28% (inactive)
C[C@]12CCC(=O)C=C1CC[C@@H]1[C@@H]2C(=O)C[C@]2(C)C(=O)CC[C@@H]12	5.85% (inactive)
CN1[C@@H]2CC[C@H]1CC(OC(=O)C1C=Nc3ccccc31)C2 (some centres undefined)	-3.43% (inactive)
CCCC(=O)OCC[N+](C)(C)C	2.46% (inactive)
CC12CCC3C(CC=C4CC5(CCC43C)OCCO5)C1CCC2=O (centres undefined)	-4.09% (inactive)
Cc1nc2ccccc2c(=O)n1-c1ccc(C(=O)O)cc1	-8.96% (inactive)
c1ccc2c(c1)OCC(C1=NCCN1)O2 (centres undefined)	-19.6% (inactive)
C[C@]12CC[C@@H]3c4ccc(O)c(O)c4CC[C@H]3[C@@H]1CC[C@@H]2O	3.03% (inactive)
NCC(O)c1ccc(O)cc1 (centres undefined)	2.46% (inactive)
COc1ccc2c3c([nH]c2c1)C(C)=NCC3	20.8% (inactive)
CCCC(C)(COC(N)=O)COC(=O)NC(C)C (centres undefined)	44.3% (inactive)
c1cnc2c(c1)ccc1ncccc12	-17.8% (inactive)
CC12CN3CC(c4ccccc4)(CN(C1)C31CCCCC1)C2=O	13.6% (inactive)
C[C@H]1CCCC(=O)CCCCCc2cc(O)cc(O)c2C(=O)O1	5.85% (inactive)
